The target in test [1] is Paired box protein Pax-6 (Homo sapiens) (UniProt P26367). Description: ATG_Pax6_CIS: Attagene CIS-FACTORIAL HepG2 Assay for human Paired Box 6 (PAX6) (AID 2282956). The conditions noted are these: HepG2 CIS-FACTORIAL PAX6 reporter transcription, RNA readout; actives raise or lower the signal. In outline:
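Read-out is reporter transcript level, measured by RT-PCR with fluorescent primer extension and capillary electrophoresis after 24 h dosing of transfected HepG2 cells. Activity in either direction fitted relative to DMSO control.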

Test [2] is described as follows: ATG_PXRE_CIS: Attagene CIS-FACTORIAL HepG2 Assay for human Pregnane X Receptor Element (PXRE) (AID 2282957). The conditions noted are these: HepG2 Attagene CIS-FACTORIAL PXRE reporter, mRNA; actives raise or lower the signal. The procedure, abridged:
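Fluorescent capillary electrophoresis of amplified reporter cDNA gave the signal, collected 24 h after dosing HepG2 cells that held transfected cis-element reporter constructs.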

Test [3] in a line: ATG_PPRE_CIS: Attagene CIS-FACTORIAL HepG2 Assay for human Peroxisome Proliferator-activated Response Element (PPRE) (AID 2282958). The following applies: HepG2 PPRE cis-element reporter, Attagene transcription factor profiling; actives raise or lower the signal. In outline:
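Transcript-level reporter induction in transfected HepG2 cells after 24 h chemical exposure, quantified by fluorescence from RT-PCR products separated by capillary electrophoresis.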

A short description of test [4]: ATG_RORE_CIS: Attagene CIS-FACTORIAL HepG2 Assay for human RAR-related Orphan Receptor Element (RORE) (AID 2282959). The following applies: HepG2 Attagene cis-factorial RORE reporter, mRNA; actives raise or lower the signal. The procedure, abridged: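 Multiplexed reporter assay measuring mRNA induction from a cis promoter element in transiently transfected HepG2 cells after 24 h treatment. Detection via RT-PCR and capillary electrophoresis fluorescence; DMSO serves as baseline.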

Test [5] is described as follows: ATG_Sox_CIS: Attagene CIS-FACTORIAL HepG2 Assay for human SRY-box transcription factor (SOX) (AID 2282960). The conditions noted are these: HepG2 Attagene cis-factorial SOX reporter, mRNA; actives raise or lower the signal. The procedure, abridged:
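Cells were transfected with reporter constructs under cis-regulatory promoters, then exposed to chemicals for 24 h. Reporter transcripts were quantified by fluorescence after RT-PCR and capillary electrophoresis; activity was fitted in both directions against DMSO.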

In test [6] the target is Transcription factor Sp1 (Homo sapiens) (UniProt P08047). Kind of test: ATG_Sp1_CIS: Attagene CIS-FACTORIAL HepG2 Assay for human Specificity Protein 1 (Sp1) (AID 2282961). The following applies: HepG2 Sp1 cis-reporter transcription, actives raise or lower the signal. The procedure, abridged:
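Measures mRNA induction of an Sp1-linked reporter in HepG2 cells 24 h post-dosing. Multiplexed reporters read by RT-PCR and capillary electrophoresis; DMSO serves as negative control and baseline.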

The nature of test [7]: ATG_SREBP_CIS: Attagene CIS-FACTORIAL HepG2 Assay for human Sterol Regulatory Element Binding (SREBP) (AID 2282962). The conditions noted are these: HepG2 Attagene cis-factorial SREBP reporter, mRNA; actives raise or lower the signal. In outline:
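Endogenous SREBP activity read as cis-element-driven reporter transcript in transiently transfected HepG2, 24 h post-dosing; quantified via RT-PCR plus capillary electrophoresis of fluorescent fragments. Gain or loss of signal fitted relative to DMSO baseline.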

The target of test [8] is Signal transducer and activator of transcription 3 (Homo sapiens) (UniProt P40763). Description: ATG_STAT3_CIS: Attagene CIS-FACTORIAL HepG2 Assay for human Signal Transducer and Activator of Transcription 3 (STAT3) (AID 2282963). The following applies: HepG2, Attagene cis-factorial STAT3 reporter transcription; actives raise or lower the signal. In outline:
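Readout: fluorescent reporter mRNA fragments resolved by capillary electrophoresis. Setup: HepG2 transfected with MRTUs reporting endogenous transcription-factor activity, dosed 24 h. Gain or loss of signal fitted bidirectionally against DMSO control.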

The nature of test [9]: ATG_TA_CIS: Attagene CIS-FACTORIAL HepG2 Assay for human TA Basal Promoter (AID 2282964). The following applies: HepG2 Attagene CIS-factorial TA basal promoter reporter; actives raise or lower the signal. In outline: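 Transfected HepG2, 24 h compound exposure; RNA → RT-PCR → FAM primer extension → HpaI cut → CE fluorescence. Gain/loss-of-signal fitted against DMSO negative control. Background-control readout.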

Test [10] in a line: ATG_TCF_b_cat_CIS: Attagene CIS-FACTORIAL HepG2 Assay for human T-Cell-Factor with beta-catenin (TCF/b-cat) (AID 2282965). The conditions noted are these: HepG2 TCF/beta-catenin cis-reporter transcription, actives raise or lower the signal. The procedure, abridged: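 HepG2, transient MRTU transfection, cis-element-driven reporters (endogenous TFs). 24 h compound exposure. Readout: reporter mRNA by RT-PCR + 6-FAM primer extension, HpaI digest, capillary electrophoresis. Gain/loss fit vs DMSO baseline.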

A short description of test [11]: ATG_TAL_CIS: Attagene CIS-FACTORIAL HepG2 Assay for human TAL Basal Promoter (AID 2282966).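 Further: background control endpoint measuring basal TAL promoter reporter mRNA not a specific factor.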 The conditions noted are these: HepG2 Attagene cis-factorial TAL promoter reporter; actives raise or lower the signal. The procedure, abridged: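 Transiently transfected HepG2 (cis-regulated reporter units), 24 h treatment, mRNA read by fluorescent CE after RT-PCR; bidirectional fit, DMSO baseline.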

Test [12] in a line: ATG_TGFb_CIS: Attagene CIS-FACTORIAL HepG2 Assay for human Transforming Growth Factor (TGF) (AID 2282967). The following applies: HepG2 Attagene CIS TGFb reporter, mRNA transcription; actives raise or lower the signal. The procedure, abridged: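 Readout: fluorescently labeled reporter cDNA fragments resolved by capillary electrophoresis after RT-PCR. Transfected HepG2 cells dosed for 24 h; endogenous TF activity at TGFB1-linked cis element; gain or loss fitted relative to DMSO.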

Test [13] in a line: ATG_VDRE_CIS: Attagene CIS-FACTORIAL HepG2 Assay for human Vitamin D Receptor Element (VDRE) (AID 2282968). The conditions noted are these: HepG2 VDRE cis-reporter transcription, actives raise or lower the signal. In outline: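 Transient MRTU transfection of HepG2, 24 h compound exposure. Readout: reporter transcripts via RT-PCR and capillary electrophoresis, fluorescence. Bidirectional fit vs DMSO.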

In test [14] the target is Nuclear receptor subfamily 1 group I member 3 (Homo sapiens) (UniProt Q14994). Kind of test: ATG_CAR_TRANS: Attagene TRANS-FACTORIAL HepG2 Assay for human Constitutive Androstane Receptor (CAR) (AID 2282969; active means hit-call score of the fitted dose curve at least 0.9, where 1 is the maximum;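 further: activators raise reporter mRNA above DMSO so AC50 marks induction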). The following applies: HepG2 Attagene TRANS-FACTORIAL CAR reporter. In outline: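 Transiently transfected HepG2, multiplex TRANS reporters (CAR-Gal4 chimera driving GAL4-UAS reporter). 24 h dosing. Readout: reporter transcript by RT-PCR + capillary electrophoresis, fluorescence intensity; positive direction vs DMSO.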
Nuclear receptor subfamily 1 group I member 3 (Homo sapiens), sequence (Q14994 whole entry, looked up, the tested form may be a part): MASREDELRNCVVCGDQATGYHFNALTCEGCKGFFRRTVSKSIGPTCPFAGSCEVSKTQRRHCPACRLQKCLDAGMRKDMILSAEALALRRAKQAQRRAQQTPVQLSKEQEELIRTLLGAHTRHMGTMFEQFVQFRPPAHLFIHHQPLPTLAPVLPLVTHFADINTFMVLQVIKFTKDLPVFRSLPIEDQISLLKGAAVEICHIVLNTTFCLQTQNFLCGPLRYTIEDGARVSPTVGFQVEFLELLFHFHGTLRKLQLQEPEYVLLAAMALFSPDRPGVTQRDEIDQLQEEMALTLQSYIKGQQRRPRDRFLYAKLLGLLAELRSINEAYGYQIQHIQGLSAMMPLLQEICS

In test [15] the target is X-box-binding protein 1 (Homo sapiens) (UniProt P17861). Kind of test: ATG_Xbp1_CIS: Attagene CIS-FACTORIAL HepG2 Assay for human X-box Binding Protein 1 (XBP1) (AID 2282972). The following applies: HepG2 XBP1 cis-element reporter, Attagene multiplex; actives raise or lower the signal. The procedure, abridged: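 Reporter transcripts were quantified by RT-PCR with fluorescent primer extension and capillary electrophoresis after 24 h chemical exposure. Cells: transiently transfected HepG2 carrying cis-regulated reporter constructs; data fitted bidirectionally relative to DMSO.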
X-box-binding protein 1 (Homo sapiens), sequence (P17861 whole entry, looked up): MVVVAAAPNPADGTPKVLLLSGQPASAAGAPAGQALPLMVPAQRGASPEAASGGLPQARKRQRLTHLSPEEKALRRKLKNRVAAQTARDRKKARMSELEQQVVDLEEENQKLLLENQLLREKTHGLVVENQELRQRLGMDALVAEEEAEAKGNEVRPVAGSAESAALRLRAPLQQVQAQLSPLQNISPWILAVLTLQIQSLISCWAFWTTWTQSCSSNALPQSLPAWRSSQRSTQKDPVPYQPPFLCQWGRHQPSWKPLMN

Test [16] is described as follows: ATG_M_19_TRANS: Attagene TRANS-FACTORIAL HepG2 Assay for M19 Transcription Factor (Internal Marker) (AID 2282974; active means hit-call score of the fitted dose curve at least 0.9, where 1 is the maximum). The conditions noted are these: HepG2 Attagene TRANS-FACTORIAL M19 internal marker reporter. In outline: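 After transfection of HepG2 with GAL4-UAS-driven reporter constructs, cells are dosed for 24 h. Total RNA is reverse-transcribed, reporter sequences PCR-amplified and labelled, then HpaI-digested and sized by capillary electrophoresis.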

The nature of test [17]: ATG_GAL4_TRANS: Attagene TRANS-FACTORIAL HepG2 Assay for GAL4 (Internal Marker) (AID 2282976; active means hit-call score of the fitted dose curve at least 0.9, where 1 is the maximum). The conditions noted are these: HepG2 Attagene TRANS GAL4 internal marker reporter. In outline:
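HepG2 cells transiently transfected with multiplexed GAL4-UAS reporter constructs were dosed for 24 h. Reporter mRNA was measured by RT-PCR, 6-FAM primer extension, HpaI digestion and capillary electrophoresis, and gain of signal was fitted relative to DMSO.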

Test [18] deals with Estrogen receptor (Homo sapiens) (UniProt P03372). Description: ATG_ERa_TRANS: Attagene TRANS-FACTORIAL HepG2 Assay for human Estrogen Receptor alpha (ERa) (AID 2282970; active means hit-call score of the fitted dose curve at least 0.9, where 1 is the maximum). The following applies: HepG2 Attagene TRANS ERa GAL4 reporter, mRNA. In outline:
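One of 30 multiplexed endpoints from a HepG2 TRANS system, this one reports ERa-Gal4-driven reporter mRNA. Transcripts were quantified 24 hours post-dosing by fluorescent RT-PCR and capillary electrophoresis, with activity scored as induction over DMSO.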

Test [19] concerns the target Steroid hormone receptor ERR1 (Homo sapiens) (UniProt P11474). Kind of test: ATG_ERRa_TRANS: Attagene TRANS-FACTORIAL HepG2 Assay for human Estrogen-Related Receptor alpha (ERRa) (AID 2282971; active means hit-call score of the fitted dose curve at least 0.9, where 1 is the maximum). The following applies: HepG2 Attagene TRANS reporter, ERRa transactivation. The procedure, abridged:
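HepG2 cells transiently transfected with multiplexed GAL4-UAS reporter units reading chimeric ERRa-Gal4 activity; 24 h compound exposure. Reporter mRNA measured by RT-PCR, 6-FAM labelling, HpaI digest and capillary electrophoresis; gain of signal fitted versus DMSO baseline.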

The target of test [20] is Estrogen-related receptor gamma (Homo sapiens) (UniProt P62508). Description: ATG_ERRg_TRANS: Attagene TRANS-FACTORIAL HepG2 Assay for human Estrogen-Related Receptor gamma (ERRg) (AID 2282977; active means hit-call score of the fitted dose curve at least 0.9, where 1 is the maximum;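 further: hits increase reporter signal over DMSO so potencies reflect activators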). The following applies: HepG2 Attagene TRANS reporter, ERRg transactivation. In outline:
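Exogenous NR-Gal4 chimera activity was assessed in HepG2 cells bearing transfected GAL4-UAS reporters. After 24 h dosing, total RNA underwent RT-PCR, fluorescent primer extension and HpaI digestion before capillary electrophoresis, with gain of signal scored against DMSO.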

Results filed as inconclusive are left out. Activity calls are given as the source filed them. How the source made its calls, unless noted: active means hit-call score of the fitted dose curve at least 0.9, where 1 is the maximum; inactive means score below 0.9.

Signal transducer and activator of transcription 3 (Homo sapiens), sequence (P40763 whole entry, looked up, the tested form may be a part): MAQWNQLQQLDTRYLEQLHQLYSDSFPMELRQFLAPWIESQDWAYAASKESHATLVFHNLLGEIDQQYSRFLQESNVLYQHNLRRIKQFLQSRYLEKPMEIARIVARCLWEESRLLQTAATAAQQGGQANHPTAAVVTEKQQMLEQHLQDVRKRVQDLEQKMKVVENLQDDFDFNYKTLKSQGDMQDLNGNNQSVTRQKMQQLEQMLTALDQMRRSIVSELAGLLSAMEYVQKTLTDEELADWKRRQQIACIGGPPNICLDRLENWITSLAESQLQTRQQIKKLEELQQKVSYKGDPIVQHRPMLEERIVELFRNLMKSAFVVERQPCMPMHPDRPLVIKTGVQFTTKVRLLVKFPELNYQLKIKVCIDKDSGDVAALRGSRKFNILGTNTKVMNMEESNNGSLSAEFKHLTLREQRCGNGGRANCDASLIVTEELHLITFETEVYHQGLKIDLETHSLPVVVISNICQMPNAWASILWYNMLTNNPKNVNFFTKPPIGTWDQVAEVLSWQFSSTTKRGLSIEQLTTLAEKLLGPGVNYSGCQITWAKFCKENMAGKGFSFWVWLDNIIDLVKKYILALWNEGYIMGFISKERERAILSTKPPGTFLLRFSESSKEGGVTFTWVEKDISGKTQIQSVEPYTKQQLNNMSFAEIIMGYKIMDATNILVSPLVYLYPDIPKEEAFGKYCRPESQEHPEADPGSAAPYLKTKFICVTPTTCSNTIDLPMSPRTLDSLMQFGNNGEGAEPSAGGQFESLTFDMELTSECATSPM
Transcription factor Sp1 (Homo sapiens), sequence (P08047 whole entry, looked up): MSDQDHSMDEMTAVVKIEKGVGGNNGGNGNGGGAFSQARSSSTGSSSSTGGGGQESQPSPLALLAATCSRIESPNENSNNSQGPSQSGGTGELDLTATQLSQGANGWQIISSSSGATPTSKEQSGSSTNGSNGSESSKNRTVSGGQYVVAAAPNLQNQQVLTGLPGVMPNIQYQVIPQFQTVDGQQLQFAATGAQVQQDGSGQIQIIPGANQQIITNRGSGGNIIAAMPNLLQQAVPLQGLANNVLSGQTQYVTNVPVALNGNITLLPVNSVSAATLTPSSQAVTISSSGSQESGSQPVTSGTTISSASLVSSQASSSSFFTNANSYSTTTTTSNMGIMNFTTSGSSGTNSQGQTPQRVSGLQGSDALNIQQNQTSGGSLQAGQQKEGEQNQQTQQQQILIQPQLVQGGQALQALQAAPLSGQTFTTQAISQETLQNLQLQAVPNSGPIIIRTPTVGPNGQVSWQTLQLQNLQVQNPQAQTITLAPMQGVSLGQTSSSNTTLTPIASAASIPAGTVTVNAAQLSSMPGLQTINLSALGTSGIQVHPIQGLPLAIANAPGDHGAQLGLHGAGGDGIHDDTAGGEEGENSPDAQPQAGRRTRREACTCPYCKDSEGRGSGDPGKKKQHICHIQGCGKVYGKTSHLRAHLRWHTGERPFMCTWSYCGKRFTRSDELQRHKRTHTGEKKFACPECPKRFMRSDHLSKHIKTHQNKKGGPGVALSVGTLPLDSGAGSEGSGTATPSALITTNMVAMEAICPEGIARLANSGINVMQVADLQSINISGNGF
Paired box protein Pax-6 (Homo sapiens), sequence (P26367 whole entry, looked up): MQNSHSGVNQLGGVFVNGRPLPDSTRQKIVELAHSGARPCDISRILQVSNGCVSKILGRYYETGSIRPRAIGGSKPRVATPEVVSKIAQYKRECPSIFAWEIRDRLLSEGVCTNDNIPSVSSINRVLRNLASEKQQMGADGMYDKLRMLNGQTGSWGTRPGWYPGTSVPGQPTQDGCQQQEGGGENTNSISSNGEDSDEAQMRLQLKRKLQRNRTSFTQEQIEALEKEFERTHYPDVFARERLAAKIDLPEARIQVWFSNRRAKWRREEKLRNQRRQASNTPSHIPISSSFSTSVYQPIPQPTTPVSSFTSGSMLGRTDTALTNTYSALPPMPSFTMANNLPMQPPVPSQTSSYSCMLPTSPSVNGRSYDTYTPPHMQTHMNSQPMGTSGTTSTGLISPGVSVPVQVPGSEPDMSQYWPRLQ
Estrogen receptor (Homo sapiens), sequence (P03372 whole entry, looked up, the tested form may be a part): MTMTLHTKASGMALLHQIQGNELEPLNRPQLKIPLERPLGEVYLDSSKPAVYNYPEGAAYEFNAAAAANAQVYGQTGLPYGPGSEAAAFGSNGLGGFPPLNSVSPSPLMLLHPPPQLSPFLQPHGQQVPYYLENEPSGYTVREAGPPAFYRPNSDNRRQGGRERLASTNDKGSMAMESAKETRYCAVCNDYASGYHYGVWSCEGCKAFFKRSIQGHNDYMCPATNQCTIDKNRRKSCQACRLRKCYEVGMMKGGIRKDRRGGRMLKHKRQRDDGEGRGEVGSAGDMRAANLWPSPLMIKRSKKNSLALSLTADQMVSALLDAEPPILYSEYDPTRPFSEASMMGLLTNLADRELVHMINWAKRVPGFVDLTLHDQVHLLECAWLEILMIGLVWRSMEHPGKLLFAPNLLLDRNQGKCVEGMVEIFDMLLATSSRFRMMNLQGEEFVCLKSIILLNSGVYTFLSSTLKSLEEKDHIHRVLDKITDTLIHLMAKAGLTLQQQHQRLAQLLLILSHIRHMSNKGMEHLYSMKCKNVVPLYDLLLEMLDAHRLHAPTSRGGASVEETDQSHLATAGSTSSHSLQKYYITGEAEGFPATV
Estrogen-related receptor gamma (Homo sapiens), sequence (P62508 whole entry, looked up, the tested form may be a part): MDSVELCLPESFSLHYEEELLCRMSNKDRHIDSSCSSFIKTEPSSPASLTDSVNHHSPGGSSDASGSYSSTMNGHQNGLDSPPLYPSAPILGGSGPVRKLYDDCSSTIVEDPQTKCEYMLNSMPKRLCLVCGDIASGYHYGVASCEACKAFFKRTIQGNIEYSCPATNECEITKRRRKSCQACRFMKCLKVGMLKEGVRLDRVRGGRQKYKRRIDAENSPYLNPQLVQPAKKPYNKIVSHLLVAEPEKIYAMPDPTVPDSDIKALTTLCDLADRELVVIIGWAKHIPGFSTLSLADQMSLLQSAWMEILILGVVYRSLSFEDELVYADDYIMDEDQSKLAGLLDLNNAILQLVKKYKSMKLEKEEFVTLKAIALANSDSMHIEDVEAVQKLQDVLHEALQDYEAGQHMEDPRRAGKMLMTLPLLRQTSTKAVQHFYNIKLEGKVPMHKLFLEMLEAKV
Steroid hormone receptor ERR1 (Homo sapiens), sequence (P11474 whole entry, looked up, the tested form may be a part): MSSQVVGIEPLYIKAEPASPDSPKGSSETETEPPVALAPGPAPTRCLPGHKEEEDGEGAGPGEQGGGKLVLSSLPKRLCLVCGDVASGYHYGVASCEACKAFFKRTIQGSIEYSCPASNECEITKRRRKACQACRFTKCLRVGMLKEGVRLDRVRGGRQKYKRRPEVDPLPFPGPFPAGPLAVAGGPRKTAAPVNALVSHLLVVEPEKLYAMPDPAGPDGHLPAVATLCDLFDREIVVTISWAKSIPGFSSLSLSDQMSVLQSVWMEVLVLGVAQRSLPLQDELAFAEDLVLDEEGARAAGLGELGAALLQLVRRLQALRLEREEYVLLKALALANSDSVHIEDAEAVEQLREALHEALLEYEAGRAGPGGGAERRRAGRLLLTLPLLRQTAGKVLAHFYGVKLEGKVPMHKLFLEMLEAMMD

With `CCCCCCCCCCCCCCCCCC(=O)OCC(CC)CCCC` (stereo unspecified), the compound was called inactive in [1], in [2], in [3], in [4], in test [5] and in test [6]. Moreover, the result in [7], in test [8], in [9], in test [10], in test [11] and in test [12] was inactive. Also, the outcome in test [13], in test [14], in test [15], in test [16] and in test [17] was inactive.

A word on the AC50: it is the concentration at which the activity in the assay is half-maximal. Take `CC1=CCC2C(C1)C2(C)C` (stereo unspecified): the result in test [1], in [3], in [4], in test [5], in test [6] and in [7] was inactive. Also, the compound was called inactive in test [8], in [9], in test [10], in test [11], in test [12] and in [13]. For the same compound, the compound was called inactive in [14] and in test [15]. Moreover, the AC50 is 6.95 µM (active) in test [2] and 77.3 µM (active) in [18].

In the case of `CC(C)=CCCC(C)=CCCC(C)=CCO`, the outcome in test [1], in test [3], in test [4], in test [5], in test [6] and in test [8] was inactive. Further, the call in test [9], in test [10], in test [11], in [12], in test [13] and in test [14] was inactive. Further, the call in test [15] and in test [16] was inactive. Also, the AC50 in [2] is 4.26 µM (active); in test [7], 41.4 µM (active).

With `COc1ccc(NC(=O)CC(C)=O)cc1`, the result in [1], in test [2], in [3], in test [4], in test [5] and in [6] was inactive. The compound was called inactive in test [7], in test [8], in test [9], in [10], in [11] and in [12]. Moreover, the compound was classed as inactive in [13], in test [14], in test [16] and in test [17].

`C=C[C@@H](C)CCC=C(C)C`: the compound was classed as inactive in test [1], in test [2], in test [3], in test [4], in test [5] and in test [6]. Besides, the result in [7], in [8], in test [9], in [10], in [11] and in test [12] was inactive. The outcome in test [13] and in [15] was inactive.

As to `O=C(O)CN(CCN(CC(=O)O)CC(=O)O)CCN(CC(=O)O)CC(=O)O`, the call in test [1], in [2], in test [3], in test [4], in [5] and in test [6] was inactive. In addition, the result in test [7], in [8], in test [9], in test [10], in test [11] and in test [12] was inactive. In addition, the result in [13], in test [19], in [15] and in test [20] was inactive.

Regarding `C=COCCOCCOCCOC=C`, the call in [1], in test [2], in [3], in [4], in [5] and in [6] was inactive. The compound was called inactive in test [7], in test [8], in [9], in test [10], in test [11] and in [12]. Moreover, the call in test [13], in [14], in test [15] and in [17] was inactive.

Regarding `C=CC(C)(CCC=C(C)C)OC=O` (stereo unspecified), the compound was called inactive in test [1], in test [3], in test [4], in test [5], in test [6] and in test [7]. Moreover, the call in test [8], in [9], in test [10], in test [11], in test [12] and in test [13] was inactive. For the same compound, the compound was classed as inactive in [14], in test [18], in test [19], in test [15], in test [16] and in test [17]. The compound was classed as inactive in test [20]. In test [2], the AC50 is 24.8 µM (active).
